This note sets out measurements from PubChem BioAssay (NCI).

What all share (test): NCI-60 one-dose screen, 48 h (100 = growth as untreated, 0 = no growth, -100 = all killed)
One test relates to HT29 colon. Conditions: 10 µM unless noted.
The subject of a further test is SNB-75 CNS. Conditions: 10 µM unless noted.
The next test has as its system SNB-19 CNS. The settings on record: 10 µM unless noted.
Another test has as its system U251 CNS. The settings on record: 10 µM unless noted.
For another test, the system named is PC-3 prostate. Conditions: 10 µM unless noted.
The subject of the next test is SK-MEL-5 melanoma. The settings on record: 10 µM unless noted.
The next test concerns UACC-62 melanoma. Conditions: 10 µM unless noted.
Another test concerns LOX IMVI melanoma. The settings on record: 10 µM unless noted.
For another test, the system named is SK-MEL-28 melanoma. Conditions: 10 µM unless noted.
The subject of another test is EKVX NSCLC. Conditions: 10 µM unless noted.
Another test concerns UO-31 renal. The settings on record: 10 µM unless noted.
For a further test, the system named is TK-10 renal. The settings on record: 10 µM unless noted.
The next test concerns ACHN renal. Conditions: 10 µM unless noted.
Another test deals with CAKI-1 renal. The settings on record: 10 µM.
The subject of another test is CCRF-CEM leukemia. Conditions: 10 µM unless noted.
A further test concerns MOLT-4 leukemia. Conditions: 10 µM unless noted.
The next test concerns SK-MEL-2 melanoma. Conditions: 10 µM unless noted.
The subject of the next test is SN12C renal. The settings on record: 10 µM unless noted.
In the next test the test system is A498 renal. Conditions: 10 µM unless noted.

This is part of a sample that, as a whole, favours compounds with a hit. Of some 83,000 tested, about 20% had one in any assay.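 Method: cells in 96-well plates; compound added at one concentration; 48 h incubation; percent growth measured; values under 10 scored active.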 A number with no mark means an inactive call. Activity calls are given as the source filed them.

`Cc1cn(-c2cc(NC(=O)c3cncc(C#Cc4cnc5ccc(O[C@@H]6CCOC6)nn45)c3)cc(C(F)(F)F)c2)cn1`: the growth is -14% (active) in the test with HT29 colon; -63.3% (active) with SNB-75 CNS; -7.45% (active) in the test with SNB-19 CNS; -96.6% (active) in the test on U251 CNS; -0.613% (active) in the test on PC-3 prostate; -98.4% (active) in the test on SK-MEL-5 melanoma. The growth in the test on UACC-62 melanoma was -51.7% (active); with LOX IMVI melanoma it was -75.7% (active); in the test on SK-MEL-28 melanoma it was -46.9% (active); in the test with EKVX NSCLC it was -9.97% (active); in the test with UO-31 renal, -13.3% (active); with TK-10 renal it was -19.2% (active). Also, the growth is -93.6% (active) with ACHN renal, 1.07% (active) with CAKI-1 renal, 0.641% (active) in the test on CCRF-CEM leukemia and 2.18% (active) in the test on MOLT-4 leukemia.

In the case of `CC1(C)CC[C@]2(C(=O)N3CCCN(CC#N)CC3)CC[C@]3(C)C(=CC[C@@H]4[C@@]5(C)CC[C@H](O)C(C)(C)[C@@H]5CC[C@]43C)[C@H]2C1`, the growth was 34.7% in the test on HT29 colon; 90.5% in the test on SNB-75 CNS; 78.3% in the test with SNB-19 CNS; 56.1% in the test on U251 CNS; 26.7% in the test with PC-3 prostate; 32.2% with SK-MEL-5 melanoma. Also, the growth in the test with UACC-62 melanoma was 54.6%; in the test with LOX IMVI melanoma, -83.7% (active); in the test with SK-MEL-28 melanoma, 72%; in the test on SK-MEL-2 melanoma, 76.8%; in the test on EKVX NSCLC, 91.2%; in the test with SN12C renal it was 59.6%. Moreover, the growth in the test with UO-31 renal was 63.7%; in the test with TK-10 renal, 81.7%; in the test with ACHN renal, 59%; with CAKI-1 renal, 43.7%; in the test with A498 renal it was 39.8%; with CCRF-CEM leukemia, 18.2%. In the test with MOLT-4 leukemia, the growth is 19.1%.

For the compound `CC[C@]12C=CCN3CC[C@]4(C(=C(C(=O)OC)C1)Nc1cc5c(cc14)[C@@H]1[C@H](O5)[C@@H](O)[C@@]4(CC)CC(C(=O)OC)=C5Nc6cc(OC)ccc6[C@@]56CCN1[C@@H]46)[C@@H]32`, the growth in the test with HT29 colon was 2.83% (active); in the test on SNB-75 CNS, 21.1%; with SNB-19 CNS, 3.1% (active); in the test on U251 CNS, 3.18% (active); in the test with PC-3 prostate, 9.02% (active); in the test with SK-MEL-5 melanoma, -2.36% (active). The growth with UACC-62 melanoma is 8.98% (active); with LOX IMVI melanoma it was -85.9% (active); in the test with SK-MEL-28 melanoma, 1.92% (active); in the test with SK-MEL-2 melanoma it was 32.1%; in the test with EKVX NSCLC, 19.1%; with SN12C renal, 16.4%. The growth in the test with UO-31 renal was 11.9%; in the test on ACHN renal, -42.5% (active); in the test on CAKI-1 renal it was 2.12% (active); in the test with A498 renal it was -65.9% (active); in the test on CCRF-CEM leukemia it was 5.92% (active).

For `Cc1cc(-c2ccc3nc(N)sc3c2)nc2ccc3[nH]ncc3c12`, the growth is 21.1% in the test with HT29 colon; -12.7% (active) in the test on SNB-75 CNS; 39.8% in the test on SNB-19 CNS; 29.3% with U251 CNS; 21.9% in the test on UACC-62 melanoma; 43.8% with LOX IMVI melanoma. For the same compound, the growth in the test on SK-MEL-28 melanoma was 38.4%; with SK-MEL-2 melanoma, -3.92% (active); in the test with SN12C renal it was 32%; in the test on UO-31 renal it was 51.4%; in the test on TK-10 renal it was 50.1%; in the test with ACHN renal, 40.7%. In addition, the growth in the test with CAKI-1 renal was 20.3%; in the test with A498 renal, -9.07% (active); in the test with CCRF-CEM leukemia, 27.1%; in the test on MOLT-4 leukemia it was 33.2%.

Regarding `O=C(NNc1nc2cc(F)c(F)cc2n2cccc12)c1cccnn1`, the growth was 29.5% in the test with HT29 colon; 33.7% in the test on SNB-75 CNS; 22.6% in the test on SNB-19 CNS; 14.8% in the test on U251 CNS; 33.7% with PC-3 prostate; -36.8% (active) in the test on SK-MEL-5 melanoma. The growth in the test with UACC-62 melanoma was 10.5%; in the test on LOX IMVI melanoma it was 3.83% (active); in the test with SK-MEL-28 melanoma it was 27.3%; in the test with SK-MEL-2 melanoma, 19.3%; in the test on EKVX NSCLC, 7.06% (active); in the test on SN12C renal, 15.8%. For the same compound, the growth in the test with UO-31 renal is 13.3%; with TK-10 renal, 39.5%; in the test with ACHN renal it was 10.2%; in the test on CAKI-1 renal, 11.8%; in the test with A498 renal, 14.2%; in the test on CCRF-CEM leukemia, 7.8% (active). Further, the growth in the test on MOLT-4 leukemia is 7.86% (active).

Regarding `C=C(C)[C@@H]1CC[C@]2(C(=O)ON)CC[C@]3(C)[C@H](CC[C@@H]4[C@@]5(C)C/C(=C/c6ccc(Br)cc6)C(=O)C(C)(C)[C@@H]5CC[C@]43C)[C@@H]12`, the growth was 71.5% with HT29 colon; 104% in the test on SNB-75 CNS; 78.2% in the test on SNB-19 CNS; 70.8% in the test on U251 CNS; 45.8% in the test with PC-3 prostate; 86.1% in the test with SK-MEL-5 melanoma. The growth in the test on UACC-62 melanoma is 59.5%; with LOX IMVI melanoma, 69.7%; in the test on SK-MEL-28 melanoma it was 84.7%; in the test with SK-MEL-2 melanoma it was 88.8%; with EKVX NSCLC it was 60.5%; in the test with SN12C renal, 71.5%. Further, the growth is 63.7% with UO-31 renal; 105% in the test with TK-10 renal; 76% in the test with ACHN renal; 50% with CAKI-1 renal; 67.8% in the test with CCRF-CEM leukemia; 47.3% with MOLT-4 leukemia.

For `COc1cc(/C=N/Nc2ccnc3cc(Cl)ccc23)cc(OC)c1O`, the growth was 8.25% (active) with HT29 colon; -24.5% (active) in the test with SNB-19 CNS; -87.1% (active) in the test on U251 CNS; -61.1% (active) with PC-3 prostate; -92.7% (active) in the test with SK-MEL-5 melanoma; 101% with UACC-62 melanoma. Also, the growth with LOX IMVI melanoma is -96.2% (active); with SK-MEL-28 melanoma, 98.4%; in the test on SK-MEL-2 melanoma it was 119%; with EKVX NSCLC, -71.8% (active); with SN12C renal, -64.7% (active); in the test with UO-31 renal it was -96.4% (active). Moreover, the growth in the test on TK-10 renal is -69.6% (active); in the test on ACHN renal, -98.2% (active); in the test on CAKI-1 renal it was -93% (active); in the test with A498 renal it was 99.5%; with CCRF-CEM leukemia, 9.72% (active); in the test on MOLT-4 leukemia, -13% (active).

For `COc1ccc(-c2nnc(/N=C3/C(=O)Nc4ccc(Br)cc43)o2)cc1`, the growth is 113% in the test on HT29 colon; 97.8% in the test on SNB-19 CNS; 107% with U251 CNS; 104% in the test with PC-3 prostate; 98.8% with SK-MEL-5 melanoma; 95.7% in the test on UACC-62 melanoma. For the same compound, the growth in the test with SK-MEL-28 melanoma was 102%; in the test on SK-MEL-2 melanoma, 101%; in the test with EKVX NSCLC, 91.7%; in the test with SN12C renal, 107%; in the test with UO-31 renal it was 81.3%; with TK-10 renal, 143%. Further, the growth in the test with ACHN renal was 93.7%; with CAKI-1 renal, 88.8%; in the test on A498 renal, 91.9%; in the test with CCRF-CEM leukemia, 96%; in the test with MOLT-4 leukemia it was 96.1%.

In the case of `CSc1ccc(/C(=N/N=C(N)N)c2ccccc2)cc1`, the growth with HT29 colon was 17%; in the test on SNB-75 CNS, 6.66% (active); with SNB-19 CNS, 29%; in the test with U251 CNS it was 29.2%; in the test with PC-3 prostate, 35.4%; with SK-MEL-5 melanoma, 17.7%. Further, the growth in the test with UACC-62 melanoma is 44%; in the test with LOX IMVI melanoma, 13%; in the test with SK-MEL-28 melanoma, 65.5%; in the test with SK-MEL-2 melanoma, 58.7%; in the test on EKVX NSCLC, 48.1%; in the test on SN12C renal, 27.9%. The growth with UO-31 renal was 35.1%; in the test with ACHN renal it was 28.6%; in the test with CAKI-1 renal it was 42%; in the test with CCRF-CEM leukemia, 10.6%; in the test on MOLT-4 leukemia, 22.3%.

In the case of `Oc1ccc(CSc2nnc(-c3cnccn3)o2)c2cccnc12`, the growth in the test on HT29 colon is 25.2%; in the test on SNB-75 CNS it was 26.5%; in the test with SNB-19 CNS, 18.1%; in the test on U251 CNS it was 18.5%; in the test on PC-3 prostate, 15.2%; with SK-MEL-5 melanoma, -38.5% (active). Further, the growth in the test with UACC-62 melanoma was 15%; in the test on LOX IMVI melanoma, 17.5%; with SK-MEL-28 melanoma it was 37.6%; in the test with SK-MEL-2 melanoma, -2.52% (active); with EKVX NSCLC, 19.3%; in the test on SN12C renal it was 7.45% (active). Moreover, the growth in the test on UO-31 renal was 6.71% (active); with TK-10 renal, 35.3%; in the test with ACHN renal, 0.457% (active); with CAKI-1 renal, 2.13% (active); in the test on CCRF-CEM leukemia, 18.1%; in the test on MOLT-4 leukemia it was 16.9%.

As for `Cc1ccc(/C=C/CC(=O)Nc2ccc(C(=O)Nc3ccc(F)cc3N)nc2)cn1`, the growth was 15.9% in the test on HT29 colon; 36.7% with SNB-75 CNS; 60% in the test with SNB-19 CNS; 44.9% in the test with U251 CNS; 42.9% in the test on PC-3 prostate; 20.9% in the test with SK-MEL-5 melanoma. For the same compound, the growth is 21.8% in the test on UACC-62 melanoma; 24.3% in the test with LOX IMVI melanoma; 25.3% in the test on SK-MEL-28 melanoma; 31.3% in the test on SK-MEL-2 melanoma; 49.8% with EKVX NSCLC; 57.6% in the test with SN12C renal. Also, the growth with UO-31 renal is 25.3%; in the test with ACHN renal, 31.6%; in the test on CAKI-1 renal, 26.4%; in the test on A498 renal, -3.27% (active); in the test with CCRF-CEM leukemia it was 17.8%; in the test with MOLT-4 leukemia it was 18.1%.
